Only some compounds are listed: those with a hit (about 1.2% of all), similar ones and a draw of the others.
TRPV1 potentiator = human TRPV1 potentiation; TRPV1-expressing cells, Fluo-8 calcium influx, capsaicin EC20 potentiation; potentiation, % at 8.33 µM; actives 0.02% (n = 320,000); AID 540277; in the data active = potentiation above about 80%; inconclusive = between about 30% and that limit; note: 0% is about no effect
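TRPV1-expressing cells were cultured overnight at 35.5C and loaded with Fluo-8 calcium dye for 40 to 90 min at room temperature. After a 10 s baseline, compound was added and calcium influx was read kinetically for 3 min (ex 480/em 520 nm).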
hERG WT inh = inhibitors of human wildtype KCNH2 potassium channel; Q12809; U2OS, BacMam KCNH2, thallium flux FluxOr; active compounds read low; activity change, % at 1.84 µM; actives 0.37% (n = 340,000); AID 720551;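 active = maximum activity change below -70%; inconclusive = maximum activity change between -70% and -50%; inactive = maximum activity change above -50%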; note: % is set by controls: 0 for no effect and ±100 for the full control effect
Target sequence (Q12809 whole entry, looked up): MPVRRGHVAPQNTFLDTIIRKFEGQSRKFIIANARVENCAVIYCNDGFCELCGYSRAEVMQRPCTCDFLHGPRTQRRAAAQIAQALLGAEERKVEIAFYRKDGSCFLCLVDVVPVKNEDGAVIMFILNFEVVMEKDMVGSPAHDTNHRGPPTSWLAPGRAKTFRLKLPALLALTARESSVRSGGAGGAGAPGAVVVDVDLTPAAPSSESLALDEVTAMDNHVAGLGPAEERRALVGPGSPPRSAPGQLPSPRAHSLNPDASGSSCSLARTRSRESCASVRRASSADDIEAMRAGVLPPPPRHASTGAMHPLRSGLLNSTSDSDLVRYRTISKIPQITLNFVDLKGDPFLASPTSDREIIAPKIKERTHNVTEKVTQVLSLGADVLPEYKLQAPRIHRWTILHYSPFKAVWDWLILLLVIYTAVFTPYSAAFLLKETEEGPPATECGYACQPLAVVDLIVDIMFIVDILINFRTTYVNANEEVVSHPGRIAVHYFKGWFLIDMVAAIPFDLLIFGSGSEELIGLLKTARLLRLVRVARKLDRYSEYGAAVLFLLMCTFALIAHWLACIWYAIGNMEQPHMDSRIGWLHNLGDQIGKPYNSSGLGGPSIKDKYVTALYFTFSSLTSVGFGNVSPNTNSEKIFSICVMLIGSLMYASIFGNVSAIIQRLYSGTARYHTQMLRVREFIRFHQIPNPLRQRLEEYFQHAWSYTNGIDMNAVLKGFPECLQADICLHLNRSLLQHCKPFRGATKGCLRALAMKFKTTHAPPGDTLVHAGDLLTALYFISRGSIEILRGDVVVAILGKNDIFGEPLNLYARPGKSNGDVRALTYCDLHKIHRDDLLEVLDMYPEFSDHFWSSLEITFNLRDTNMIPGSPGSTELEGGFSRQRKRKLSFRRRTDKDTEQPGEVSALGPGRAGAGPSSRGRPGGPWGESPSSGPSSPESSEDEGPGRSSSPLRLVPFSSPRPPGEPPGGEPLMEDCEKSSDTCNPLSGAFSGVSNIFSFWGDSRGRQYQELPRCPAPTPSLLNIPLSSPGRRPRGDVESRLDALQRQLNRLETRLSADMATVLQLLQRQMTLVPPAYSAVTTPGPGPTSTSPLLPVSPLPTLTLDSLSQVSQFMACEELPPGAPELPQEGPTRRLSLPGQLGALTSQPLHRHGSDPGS
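U2OS cells transduced with wild-type KCNH2 virus are loaded with FluxOr dye for 45 min, and thallium flux is measured in kinetic reads before and after stimulation buffer. Rate constants are normalized to DMSO controls.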
KCNH2 3.1 inh = KCNH2 3.1 (human) potassium channel inhibition; U2OS KCNH2 3.1, thallium flux FluxOr; active compounds read low; actives 0.95% (n = 340,000); AID 720553; activity change, % (tested at about 1.8 µM);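 active = maximum activity change below -70%; inconclusive = maximum activity change from -70% to -50%; inactive = maximum activity change above -50%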;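 note: thallium influx rate constant from kinetic fluorescence after stimulation buffer; % is set by controls: 0 for no effect and ±100 for the full control effect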
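Thallium flux via FluxOr fluorescence (Red40 quencher, 45 min loading) in U2OS cells virally expressing the KCNH2 3.1 isoform (1.77 x 10^8 /mL virus, overnight at 37 C). Rate constants from 2-min kinetic reads post-stimulation, normalised to positive and negative controls.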
TRPV1 agonist = agonists of human vanilloid receptor 1 (TRPV1); Q8NER1; TRPV1-expressing cells, Fluo-8 calcium influx, agonist mode; activation, % at 8.33 µM; actives 0.19% (n = 320,000); AID 540275; in the data active = activation above about 80%; inconclusive = between about 30% and that limit; note: 0% is about no effect
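Fluo-8 calcium influx in TRPV1-expressing cells, kinetic read (ex 480/em 520 nm). Compound added and read 3 min for agonist activity, followed by capsaicin at EC20 final and 2 min further read for enhancement.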
* = called active by the depositor.

What do the screens show for `Cc1cc(C)nc(N2CCCC(C(=O)Nc3ccc4c(c3)OCO4)C2)n1` (stereo not drawn)?
TRPV1 potentiator: 6.8; hERG WT inh: 7.3; KCNH2 3.1 inh: -3.2; TRPV1 agonist: 82.7*

Results for O=C(NCCN1CCN(c2ccc([N+](=O)[O-])cc2)CC1)NCc1ccccc1 ?
TRPV1 potentiator: -15.3; hERG WT inh: -10.2; KCNH2 3.1 inh: -73.4*; TRPV1 agonist: 11.1

How did CC(=O)c1cccc(NC(=S)NCCc2ccc(Cl)cc2)c1 do in these assays?
TRPV1 potentiator: 5.0; hERG WT inh: -2.2; KCNH2 3.1 inh: -5.3; TRPV1 agonist: 85.2*

Results for O=C(CN1CCC(C(O)(c2ccccc2)c2ccccc2)CC1)Nc1ccccc1 ?
TRPV1 potentiator: inconclusive; hERG WT inh: 9.3; KCNH2 3.1 inh: -80.2*; TRPV1 agonist: 2.6

What do the screens show for `O=C(Cc1c(F)cccc1Cl)NNC(=O)c1ccc(Br)s1`?
hERG WT inh: 2.7; KCNH2 3.1 inh: 11.3

How did CCN(CC)S(=O)(=O)c1ccc2c(c1)nc(CCC(=O)OCC(=O)Nc1cc(Cl)cc(Cl)c1)n2C do in these assays?
TRPV1 potentiator: 18.1; hERG WT inh: -3.5; KCNH2 3.1 inh: -83.3*; TRPV1 agonist: -2.4

How did COC(=O)[C@H](Cc1ccccc1)NC(=O)N1CCCCCC1 do in these assays?
TRPV1 potentiator: -0.7; KCNH2 3.1 inh: -0.7; TRPV1 agonist: -1.5

Results for O=C(Nc1ccccc1N1CCN(C(=O)c2ccccc2)CC1)c1cc(Br)ccc1Cl ?
TRPV1 potentiator: -4.9; hERG WT inh: inconclusive; KCNH2 3.1 inh: -92.3*; TRPV1 agonist: inconclusive

How did OCC1(CO)CCCC(CO)(CO)C1O do in these assays?
hERG WT inh: 14.4; KCNH2 3.1 inh: 9.6

How did CCCCNc1c(-c2ccc(Sc3ccc(OC)cc3)cc2)nc2cc(C)ccn12 do in these assays?
hERG WT inh: inconclusive; KCNH2 3.1 inh: -84.4*

How did OC(CNCCc1ccc(C(F)(F)F)cc1)COC(c1ccccc1)c1ccccc1 (stereo not drawn) do in these assays?
TRPV1 potentiator: -23.0; KCNH2 3.1 inh: -74.1*; TRPV1 agonist: 16.2

What do the screens show for `O=C(NC(=S)Nc1ccc(CN2CCCCC2)cc1)c1cc2ccccc2o1`?
TRPV1 potentiator: -11.8; hERG WT inh: 25.7; KCNH2 3.1 inh: -94.0*; TRPV1 agonist: 13.2

What do the screens show for `COc1ccc(CCNC(=O)C2CC(O)CN2S(=O)(=O)c2ccc(Cl)cc2)cc1OC` (stereo not drawn)?
hERG WT inh: 7.1; KCNH2 3.1 inh: 6.1

Results for CCCCCn1c(=O)[nH]c2cc(C(=O)NCCCN(CC)CC)ccc2c1=O ?
TRPV1 potentiator: -11.6; hERG WT inh: 5.4; KCNH2 3.1 inh: -83.7*; TRPV1 agonist: 2.0

What do the screens show for `O=C(CN1CCC(n2nnc3cc(C(F)(F)F)ccc32)CC1)Nc1ccc2c(c1)CCC2`?
TRPV1 potentiator: -0.8; hERG WT inh: -44.9; KCNH2 3.1 inh: -77.6*; TRPV1 agonist: 3.5

What do the screens show for `COc1ccc2c(CN3CCN(Cc4ccccc4)CC3)cc(=O)oc2c1`?
hERG WT inh: -78.8*; KCNH2 3.1 inh: -107.7*

How did CCOC(=O)/C(C#N)=C\c1ccc(N2CCN(C/C=C/c3ccccc3)CC2)cc1 do in these assays?
TRPV1 potentiator: 0.9; hERG WT inh: -9.5; KCNH2 3.1 inh: -83.4*; TRPV1 agonist: 18.6

How did COc1ccc(CC(=O)OCC(=O)c2ccc[nH]2)cc1 do in these assays?
TRPV1 potentiator: 1.7; hERG WT inh: -284.3*; KCNH2 3.1 inh: 13.2; TRPV1 agonist: -0.1

Results for CCOC(=O)c1cc(-c2ccccc2)nc2c(O)cccc12 ?
hERG WT inh: -34.7; KCNH2 3.1 inh: 9.5

What do the screens show for `COc1ccc(C(=O)OCC(=O)NC2CC2)cc1F`?
hERG WT inh: -6.4; KCNH2 3.1 inh: 3.1

How did CCOc1ccc(CN2CCN(c3ncnc4scc(-c5ccccc5)c34)CC2)cc1 do in these assays?
TRPV1 potentiator: -5.6; hERG WT inh: -141.4*; KCNH2 3.1 inh: -116.1*; TRPV1 agonist: 3.4

Results for CC1=CC(C)(C)NC(=S)N1c1ccc(C)cc1C ?
TRPV1 potentiator: -2.0; hERG WT inh: -101.4*; KCNH2 3.1 inh: 9.9; TRPV1 agonist: 2.0

What do the screens show for `CCCNC(=O)c1ccc(N2CCC3(CC2)CC(c2cccc(Br)c2)=NO3)c([N+](=O)[O-])c1`?
TRPV1 potentiator: 14.6; hERG WT inh: -129.5*; KCNH2 3.1 inh: -79.7*; TRPV1 agonist: 2.6

Results for Cc1ccc(C(=O)N/C(=C\c2ccc(Cl)cc2)C(=O)NCCN2CCOCC2)cc1 ?
TRPV1 potentiator: 7.5; hERG WT inh: -93.3*; KCNH2 3.1 inh: inconclusive; TRPV1 agonist: -7.0

How did CC(=O)c1cccc(NC(=S)NCc2ccccc2)c1 do in these assays?
TRPV1 potentiator: 1.2; hERG WT inh: -1.1; KCNH2 3.1 inh: 15.2; TRPV1 agonist: inconclusive

How did O=C(Nc1ccccc1N1CCN(C(=O)c2ccccc2)CC1)c1cccc(Cl)c1 do in these assays?
TRPV1 potentiator: -14.5; hERG WT inh: 6.3; KCNH2 3.1 inh: -28.8; TRPV1 agonist: inconclusive

Results for COc1cc(C)ccc1OCC(=O)NC1CCCCCC1 ?
TRPV1 potentiator: -19.5; hERG WT inh: 1.5; KCNH2 3.1 inh: -15.1; TRPV1 agonist: inconclusive

How did C[C@@H]1CN([C@H](C)CO)C(=O)c2cccc(NC(=O)c3ccncc3)c2O[C@@H]1CN(C)Cc1ccc(C(=O)O)cc1 do in these assays?
hERG WT inh: -6.2; KCNH2 3.1 inh: -85.1*

Results for CC(Nc1ccc(Cl)cc1)c1cc(Cl)ccc1O (stereo not drawn) ?
TRPV1 potentiator: -2.1; hERG WT inh: -0.4; KCNH2 3.1 inh: 2.2; TRPV1 agonist: 3.9

What do the screens show for `C[C@@H]1CN([C@H](C)CO)C(=O)CCCn2cc(nn2)CO[C@H]1CN(C)C(=O)Nc1cccc(Oc2ccccn2)c1`?
hERG WT inh: 5.1; KCNH2 3.1 inh: 1.2

What do the screens show for `O=C(Nc1nc2ccc(F)cc2s1)c1ccc([N+](=O)[O-])o1`?
hERG WT inh: 11.1; KCNH2 3.1 inh: 22.1

How did CC(=O)c1cc2c(cc1F)C(C)(C)CCC2(C)C do in these assays?
hERG WT inh: -2.8; KCNH2 3.1 inh: 2.6

What do the screens show for `COc1ccc(CN2CCN(Cc3cc(=O)oc4cc(C)ccc34)CC2)c(OC)c1OC`?
TRPV1 potentiator: 2.5; hERG WT inh: inconclusive; KCNH2 3.1 inh: -100.0*; TRPV1 agonist: 3.6

What do the screens show for `Nc1nn(-c2ccccc2)nc1C(=O)OCc1ccccc1`?
TRPV1 potentiator: -9.4; hERG WT inh: -1.3; KCNH2 3.1 inh: -9.4; TRPV1 agonist: 8.5

Results for COc1ccc(N2CCN(c3ncnc4scc(-c5ccccc5)c34)CC2)cc1 ?
TRPV1 potentiator: -1.5; hERG WT inh: 3.7; KCNH2 3.1 inh: -22.5; TRPV1 agonist: 0.3
